# Data reported in PubChem BioAssay (NCI).
# About 79,000 compounds went through this panel and 15% of them were active in at least one assay; those are over-represented in the sample as a whole. Unmarked numbers belong to inactive results. The source made the active and inactive calls. Cut-off read from the data, not from the text of the source: active = growth inhibition above about 70%; inactive = the rest.
# Columns and labels:
# [1] = NCI Yeast Anticancer Drug Screen. Data for the rad52 strain (AID 147);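 note: 0% = growth of vehicle-treated control cultures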; settings: S. cerevisiae rad52 mutant growth inhibition, hits give high values
# Summary of the method: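 Genetically altered yeast (DNA damage repair defect) treated with compound; inhibition calculated relative to vehicle.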
# [2] = NCI Yeast Anticancer Drug Screen. Data for the wt1 strain (AID 149);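 note: 0% = growth of vehicle-treated wt1 cultures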; settings: S. cerevisiae wt1 strain (SPY 50644) growth inhibition, hits give high values
# Summary of the method: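 Readout: yeast growth inhibition, normalised to vehicle controls, in the wt1 strain exposed to test compounds.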
# [3] = NCI Yeast Anticancer Drug Screen. Data for the rad50EPP+ strain (AID 151);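 note: 0% = growth of vehicle-treated control cultures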; settings: S. cerevisiae rad50 mutant strain, hits give high values
# Summary of the method: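 Strain rad50EPP+; compound exposure; % growth inhibition vs vehicle.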
# [4] = NCI Yeast Anticancer Drug Screen. Data for the mgt1 strain (AID 153); settings: S. cerevisiae mgt1 mutant growth inhibition, hits give high values
# Summary of the method: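 Read-out: yeast growth inhibition vs vehicle control. Strain mgt1, drawn from a panel altered in DNA damage repair or cell cycle control.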
# [5] = NCI Yeast Anticancer Drug Screen. Data for the rad50 strain (AID 155);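 note: 0% = growth of vehicle-only cultures of the same strain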; settings: S. cerevisiae rad50 strain growth inhibition, hits give high values
# Summary of the method: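 Compounds were tested on a yeast strain with an engineered DNA damage repair alteration; the reported value is growth inhibition normalised to vehicle treatment.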
# [6] = NCI Yeast Anticancer Drug Screen. Data for the mec2-1 strain (AID 157); settings: S. cerevisiae mec2-1 strain, hits give high values
# Summary of the method: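 Cells of the genetically defined mec2-1 yeast strain are incubated with test compound. Inhibition of growth is calculated against vehicle-treated controls.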
# [7] = NCI Yeast Anticancer Drug Screen. Data for the rad14 strain (AID 159);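 note: 0% = growth of vehicle-treated control cultures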; settings: S. cerevisiae rad14 strain growth inhibition, hits give high values
# Summary of the method: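 Compound-treated yeast with a defined DNA-repair lesion; growth inhibition normalised to vehicle-treated cultures.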
# [8] = NCI Yeast Anticancer Drug Screen. Data for the sgs1 mgt1 strain (AID 161);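 note: 0% = growth of cultures given vehicle only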; settings: S. cerevisiae sgs1 mgt1 strain, hits give high values
# Summary of the method: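 Read-out: growth inhibition vs vehicle controls. Cells: mutant yeast strain deficient in DNA damage repair.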
# [9] = NCI Yeast Anticancer Drug Screen. Data for the CLN2oe strain (AID 163);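 note: 0% = growth of vehicle-only control cultures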; settings: S. cerevisiae CLN2oe strain, hits give high values
# Summary of the method: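 Strain altered in cell-cycle control, incubated with compound; growth compared to solvent-treated controls.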
# [10] = NCI Yeast Anticancer Drug Screen. Data for the cln2 rad14 strain (AID 165);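 note: 0% = growth equal to vehicle treated cultures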; settings: S. cerevisiae cln2 rad14 strain, hits give high values
# Summary of the method: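 The screen exposed genetically defined yeast (cln2 rad14) to test compounds and scored growth inhibition relative to vehicle-treated controls.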
# [11] = NCI Yeast Anticancer Drug Screen. Data for the bub3 strain (AID 167); settings: S. cerevisiae bub3 mutant strain, hits give high values
# Summary of the method: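 Growth of a checkpoint-deficient yeast mutant is measured after compound exposure. Values represent inhibition relative to vehicle.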
# [12] = NCI Yeast Anticancer Drug Screen. Data for the wt2 strain (AID 169);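 note: 0% = growth of vehicle-treated yeast cultures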; settings: S. cerevisiae wt2 strain growth inhibition, hits give high values
# Summary of the method: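 Steps: yeast strain treated with compound; growth recorded; inhibition calculated relative to cultures given vehicle alone.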
# [13] = NCI Yeast Anticancer Drug Screen. Data for the mlh1 strain (AID 171);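 note: 0% = growth of vehicle-treated control cultures of the same strain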; settings: S. cerevisiae mlh1 strain growth inhibition, hits give high values
# Summary of the method: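 Yeast screen: mutant strain plus compound, growth scored against vehicle control wells.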
# [14] = NCI Yeast Anticancer Drug Screen. Data for the sgs1 strain (AID 173);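 note: 0% = growth of vehicle-only control cultures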; settings: S. cerevisiae sgs1 mutant, hits give high values
# Summary of the method: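 Inhibition of yeast growth served as the measure. The mutant strain was treated with each compound, and growth was normalised to cultures receiving vehicle alone.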
# [15] = NCI Yeast Anticancer Drug Screen. Data for the mlh1 rad18 strain (AID 175); settings: S. cerevisiae mlh1 rad18 strain growth inhibition, hits give high values
# Summary of the method: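 Compound-treated yeast growth, normalised to vehicle controls. Strain bears defined DNA repair mutations.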
# [16] = NCI Yeast Anticancer Drug Screen. Data for the rad18 strain (AID 177); settings: S. cerevisiae rad18 mutant growth inhibition, hits give high values
# Summary of the method: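 Inhibition values reflect reduced yeast growth compared with vehicle-treated controls, using a strain engineered with a DNA damage repair defect.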
# [17] = at 5.0 µM (retest, dose inferred, filed as 0.5)
# [18] = at 50.0 µM (retest, dose inferred, filed as 5.0)
structure (smiles),measurement,setting,value
CC(O)=NC(Cc1ccc2ccccc2c1)C(O)=NC(Cc1ccc(Cl)cc1)C(O)=NC(Cc1c[nH]c2ccccc12)C(O)=NC(CO)C(O)=NC(Cc1ccc(O)cc1)C(O)=NC(CCCN=C(N)N)C(O)=NC(CC(C)C)C(O)=NC(CCCN=C(N)N)C(=O)N1CCCC1C(O)=NC(C)C(=N)O (stereo not drawn),growth inhibition,[1]; at 1.2 µM,-7%
same,growth inhibition,[1]; at 3.7 µM,-8%
same,growth inhibition,[1]; at 11.0 µM,-4%
same,growth inhibition,[1]; at 33.0 µM,4%
same,growth inhibition,[1]; at 100.0 µM,16%
same,growth inhibition,[2]; at 1.2 µM,-2%
same,growth inhibition,[2]; at 3.7 µM,-4%
same,growth inhibition,[2]; at 11.0 µM,-5%
same,growth inhibition,[2]; at 33.0 µM,-3%
same,growth inhibition,[2]; at 100.0 µM,-1%
same,growth inhibition,[3]; at 1.2 µM,-4%
same,growth inhibition,[3]; at 3.7 µM,2%
same,growth inhibition,[3]; at 11.0 µM,11%
same,growth inhibition,[3]; at 33.0 µM,16%
same,growth inhibition,[3]; at 100.0 µM,11%
same,growth inhibition,[4]; at 1.2 µM,-3%
same,growth inhibition,[4]; at 3.7 µM,-2%
same,growth inhibition,[4]; at 11.0 µM,-4%
same,growth inhibition,[4]; at 33.0 µM,-5%
same,growth inhibition,[4]; at 100.0 µM,6%
same,growth inhibition,[5]; at 1.2 µM,-5%
same,growth inhibition,[5]; at 3.7 µM,-2%
same,growth inhibition,[5]; [17],-9%
same,growth inhibition,[5]; at 11.0 µM,1%
same,growth inhibition,[5]; at 33.0 µM,3%
same,growth inhibition,[5]; [18],16%
same,growth inhibition,[5]; at 50.0 µM,18.1%
same,growth inhibition,[5]; at 100.0 µM,25%
same,growth inhibition,[6]; at 1.2 µM,-2%
same,growth inhibition,[6]; at 3.7 µM,-3%
same,growth inhibition,[6]; [17],-14%
same,growth inhibition,[6]; at 11.0 µM,-4%
same,growth inhibition,[6]; at 33.0 µM,-2%
same,growth inhibition,[6]; [18],-6%
same,growth inhibition,[6]; at 50.0 µM,1.1%
same,growth inhibition,[6]; at 100.0 µM,3%
same,growth inhibition,[7]; at 1.2 µM,-5%
same,growth inhibition,[7]; at 3.7 µM,1%
same,growth inhibition,[7]; at 11.0 µM,4%
same,growth inhibition,[7]; at 33.0 µM,7%
same,growth inhibition,[7]; at 100.0 µM,24%
same,growth inhibition,[8]; [17],2%
same,growth inhibition,[8]; [18],20%
same,growth inhibition,[8]; at 50.0 µM,3%
same,growth inhibition,[9]; at 1.2 µM,-4%
same,growth inhibition,[9]; at 3.7 µM,0%
same,growth inhibition,[9]; at 11.0 µM,3%
same,growth inhibition,[9]; at 33.0 µM,19%
same,growth inhibition,[9]; at 100.0 µM,32%
same,growth inhibition,[10]; [17],-5%
same,growth inhibition,[10]; [18],18%
same,growth inhibition,[10]; at 50.0 µM,12.2%
same,growth inhibition,[11]; at 1.2 µM,-2%
same,growth inhibition,[11]; at 3.7 µM,-1%
same,growth inhibition,[11]; [17],39%
same,growth inhibition,[11]; at 11.0 µM,-4%
same,growth inhibition,[11]; at 33.0 µM,-1%
same,growth inhibition,[11]; [18],32%
same,growth inhibition,[11]; at 50.0 µM,19.9%
same,growth inhibition,[11]; at 100.0 µM,1%
same,growth inhibition,[12]; at 1.2 µM,-9%
same,growth inhibition,[12]; at 3.7 µM,-10%
same,growth inhibition,[12]; at 11.0 µM,-2%
same,growth inhibition,[12]; at 33.0 µM,11%
same,growth inhibition,[12]; at 100.0 µM,2%
same,growth inhibition,[13]; at 1.2 µM,-7%
same,growth inhibition,[13]; at 3.7 µM,-4%
same,growth inhibition,[13]; at 11.0 µM,-3%
same,growth inhibition,[13]; at 33.0 µM,3%
same,growth inhibition,[13]; at 100.0 µM,17%
same,growth inhibition,[14]; at 1.2 µM,-21%
same,growth inhibition,[14]; at 3.7 µM,-18%
same,growth inhibition,[14]; at 11.0 µM,-17%
same,growth inhibition,[14]; at 33.0 µM,3%
same,growth inhibition,[14]; at 100.0 µM,44%
same,growth inhibition,[15]; [17],52%
same,growth inhibition,[15]; [18],70% (active)
same,growth inhibition,[15]; at 50.0 µM,58.4%
same,growth inhibition,[16]; at 1.2 µM,-6%
same,growth inhibition,[16]; at 3.7 µM,-6%
same,growth inhibition,[16]; at 11.0 µM,-3%
same,growth inhibition,[16]; at 33.0 µM,1%
same,growth inhibition,[16]; at 100.0 µM,35%
